Measured values taken from PubChem BioAssay (NCATS).
“And” between values parts separate entries of the source, which are not always exact repeats. Equal values may be shown once. Records with an inconclusive call do not appear. The source made the active and inactive calls. Unless noted, calls follow the shape of the dose curve; as a rule, active = well fitted curve in the direction sought with a large enough effect; inconclusive = small, poorly fitted or top-dose-only effect, or another doubt; inactive = no such curve, though single readings can be large; an effect the other way counts as inactive or inconclusive.

Columns and labels:
[1] = biological target: Mitogen-activated protein kinase 10 (Mus musculus) (UniProt Q61831); experiment: JNK3 AlphaScreen Assay (AID 530; active = well fitted curve in either direction with a large enough effect, not every such curve was filed as active;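 also: kinase came from lysate of stimulated human HepG2 cells; signal reports phosphorylation of biotinylated GST-cJun 1-79 at Ser73 with 10 µM ATP; % is scaled to controls: 0 for no effect and ±100 for the full control effect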)
How it was run: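 JNK3 came from HepG2 lysates pre-activated with IL-1beta and TNF-alpha and phosphorylated biotinylated GST-cJun (1-79) at 10 uM ATP, pH 7.6, room temperature. Compounds were titrated. AlphaScreen signal used anti-phospho-cJun (Ser73) antibody.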

[2] = Cell Viability - N2a (AID 540); details: N2a mouse neuroblastoma cell viability; activity change, negative = cytotoxicity: at 92.2 µM (top of the series); also: nearly all actives have a fitted effect of over 45% in size; also: potency is read from the fitted curve at half-maximal effect;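 as to activity change, negative = cytotoxicity: plate controls were DMSO alone for no effect and tamoxifen control for full effect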
How it was run: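 First, 1500 N2a cells per well incubate 5 hr at 37 °C; next, compounds are added and incubated 40 hr at 37 °C; finally CellTiter-Glo is added and luminescence read after 20 min, with AC50 derived by Hill modeling.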

[3] = Cell Viability - NIH 3T3 (AID 541); details: NIH 3T3 cell viability, qHTS; activity change, negative = cytotoxicity: at 92.2 µM (top of the series);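 also: plate controls were DMSO alone for no effect and tamoxifen positive control for full effect; nearly all actives have a fitted effect of over 25% in size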
How it was run: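 AC50 values reflect concentration-dependent loss of intracellular ATP in NIH 3T3 cells after 40 hr treatment in complete culture medium, quantified by luciferase-based luminescence.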

[4] = Cell Viability - HUV-EC-C (AID 542); also: nearly all actives have a fitted effect of over 35% in size; also: potency is read from the fitted curve at half-maximal effect; as to activity change, negative = cytotoxicity: % is scaled to controls: 0 for no effect and ±100 for the full control effect
How it was run: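 Decrease in cellular ATP, quantified by luciferase luminescence, reflects toxicity in normal human vascular endothelial HUV-EC-C cells given compound for 40 hr in complete culture medium. Values are AC50s from concentration-response curves.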

[5] = Cell Viability - H-4-II-E (AID 543); also: nearly all actives have a fitted effect of over 35% in size; also: potency is read from the fitted curve at half-maximal effect
How it was run: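 Here, cytotoxicity is measured in the rat hepatoma line H-4-II-E as loss of intracellular ATP after 40 hr compound treatment, detected by luciferase luminescence.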

[6] = Cell Viability - SH-SY5Y (AID 544); details: SH-SY5Y neuroblastoma cell viability; viability change, negative = cytotoxic: at 92.2 µM (top of the series); also: nearly all actives have a fitted effect of over 55% in size; also: potency is read from the fitted curve at half-maximal effect;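 as to viability change, negative = cytotoxic: 0% = DMSO alone and -100% = 100 µM tamoxifen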
How it was run: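 Cytotoxicity is scored as a concentration-dependent fall in intracellular ATP in human SH-SY5Y cells treated 40 hr in complete culture medium. Potency is expressed as AC50 from a Hill equation fit.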

[7] = Cell Viability - Renal Proximal Tubule (AID 545); details: renal proximal tubule cells viability, primary cells of rat origin; activity change, negative = cytotoxicity: at 91.7 µM (top of the series); also: nearly all actives have a fitted effect of over 40% in size; also: potency is read from the fitted curve at half-maximal effect;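 as to activity change, negative = cytotoxicity: 0% = DMSO only and -100% = 100 µM tamoxifen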
How it was run: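 Rat renal proximal tubule primary cells, 1000/well, exposed to compounds for 40 hr at 37 °C in complete medium; cellular ATP read by CellTiter-Glo luminescence. AC50 from concentration-response fitted with standard Hill equation.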

[8] = Cell Viability - Mesenchymal (AID 546); details: mesenchymal cells viability, qHTS; activity change, negative = cytotoxicity: at 91.7 µM (top of the series);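 also: cells exposed to compound for 40 hours before reading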; also: potency is read from the fitted curve at half-maximal effect;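 as to activity change, negative = cytotoxicity: 0% = DMSO only and -100% = 100 µM tamoxifen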
How it was run: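 Normal human renal glomerulus-derived kidney mesenchymal cells, 1000 per well in complete medium, were treated with compounds for 40 hr at 37 °C. Viability was read as intracellular ATP by CellTiter-Glo luminescence; AC50 values came from Hill-equation fits of qHTS concentration-response data.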

[9] = Cellular Toxicity (caspase-3) HepG2 (AID 654);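 also: cells exposed to compound for 16 hours before reading; 0% = DMSO alone and 100% = caspase signal from 100 µM tamoxifen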
How it was run: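 qHTS, HepG2, 1500 cells/well, complete medium; cpd 16 h 37 °C; Caspase-Glo 3/7, 20 min RT; lum. Norm: DMSO vs 100 uM tamoxifen; AC50 Hill fit.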

[10] = Cellular Toxicity (caspase-3) Jurkat (AID 655);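 also: cells exposed to compound for 16 h at 37 °C before reading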
How it was run: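 Jurkat cells (5000/well) in complete medium exposed 16 h at 37 C; caspase-3/7 activity read by Caspase-Glo luminescence after 20 min at room temperature. Normalized to DMSO and 100 uM tamoxifen; AC50 from Hill fits.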

[11] = Cellular Toxicity (caspase-3) HUV-EC-C (AID 656);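 also: 0% = DMSO basal and 100% = 100 µM tamoxifen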
How it was run: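 HUV-EC-C cells (1000/well) in complete medium, compound-treated 16 h at 37 °C; caspase-3/7 activity read by Caspase-Glo 3/7 luminescence. Normalized to DMSO (basal) and 100 uM tamoxifen (100%); AC50 from Hill-equation concentration-response fits.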

[12] = Cellular Toxicity (caspase-3) SHSY5Y (AID 657)
How it was run: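 SH-SY5Y human neuroblastoma cells, 1500/well, exposed to compound for 16 hours at 37 °C in complete medium. Caspase-3/7 activity read by Caspase-Glo luminescence after 1 hr at room temperature, normalized to DMSO and 10 uM staurosporine; AC50 from Hill fit.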

[13] = Cellular Toxicity (caspase-3) BJ (AID 658);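 also: 0% = DMSO basal and 100% = 10 µM staurosporine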
How it was run: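 Luminescent aminoluciferin-substrate cleavage reports caspase 3/7 activity in normal human BJ fibroblasts after 16 hr compound exposure at 37 °C. Normalized to DMSO (basal) and 10 uM staurosporine (100%); AC50 from Hill fit of concentration-response.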

[14] = Cellular Toxicity (caspase-3) MRC-5 (AID 659);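 also: 0% = DMSO basal and 100% = 10 µM staurosporine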
How it was run: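 Luminescence from caspase-cleaved aminoluciferin substrate (Caspase-Glo 3/7, 1 hr RT) reports caspase 3/7 activity in MRC-5 lung fibroblasts after 16 hr compound exposure. Normalized to DMSO basal and 10 uM staurosporine as 100%; AC50 from Hill fits.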

[15] = Cellular Toxicity (caspase-3) Mesangial (AID 660);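 also: cells exposed to compound for 16 h before the caspase read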
How it was run: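 Concentration-response qHTS: compound-induced rise in caspase 3/7 luminescence in human mesangial cells after 16 h, normalized to DMSO and 100 uM tamoxifen controls.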

[16] = Cellular Toxicity (caspase-3) SK-N-SH (AID 661);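 also: 0% = DMSO basal and 100% = 10 µM staurosporine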
How it was run: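 Caspase 3/7 activation is measured as a luminescence increase from aminoluciferin released by substrate cleavage in SK-N-SH cells after 16 hr compound treatment; values are AC50 from concentration-response curves.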

[17] = biological target: Glucocorticoid receptor (Homo sapiens) (UniProt P04150); experiment: GR-GFP Redistribution (AID 450;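 active = compounds whose dose series gives a full or clear partial fitted curve of increased nuclear translocation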; also: potency is read from the fitted curve at half-maximal effect); details: U2OS GR-GFP nuclear translocation, laser cytometry, 2 h
[18] = biological target: Glucocorticoid receptor (Homo sapiens) (UniProt P04150); experiment: GR-EFC Redistribution (AID 451; calls by dose curve; also: potency is read from the fitted curve at half-maximal effect); details: CHO-K1 GR-EFC translocation, beta-gal luminescence, 2 h
How it was run: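 CHO-K1 cells stably expressing nuclear-localized β-gal enzyme acceptor and GR fused C-terminally to the enzyme donor fragment; ligand-driven nuclear translocation restores β-gal by complementation. Compounds titrated up to 46 uM final, 2 h at 37 °C; luminescence read.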

[19] = biological target: 3',5'-cyclic-AMP phosphodiesterase 4B (Homo sapiens) (UniProt Q07343); experiment: qHTS Assay for Inhibitors of PDE-IV (AID 607; active = well fitted activation curve with a large enough effect in the main read-out, with a control signal flat, not every such curve was filed as active; also: % of control where 0% means no effect)
How it was run: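 The readout is membrane depolarisation from a cAMP-sensing CNG channel, detected with a potential dye at ex 535/em 590. Cells were HEK293-derived (endogenous PDE-IV) at 1000 cells/well, titrated up to 22.9 uM final.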

3',5'-cyclic-AMP phosphodiesterase 4B (Homo sapiens), sequence (Q07343 whole entry, looked up): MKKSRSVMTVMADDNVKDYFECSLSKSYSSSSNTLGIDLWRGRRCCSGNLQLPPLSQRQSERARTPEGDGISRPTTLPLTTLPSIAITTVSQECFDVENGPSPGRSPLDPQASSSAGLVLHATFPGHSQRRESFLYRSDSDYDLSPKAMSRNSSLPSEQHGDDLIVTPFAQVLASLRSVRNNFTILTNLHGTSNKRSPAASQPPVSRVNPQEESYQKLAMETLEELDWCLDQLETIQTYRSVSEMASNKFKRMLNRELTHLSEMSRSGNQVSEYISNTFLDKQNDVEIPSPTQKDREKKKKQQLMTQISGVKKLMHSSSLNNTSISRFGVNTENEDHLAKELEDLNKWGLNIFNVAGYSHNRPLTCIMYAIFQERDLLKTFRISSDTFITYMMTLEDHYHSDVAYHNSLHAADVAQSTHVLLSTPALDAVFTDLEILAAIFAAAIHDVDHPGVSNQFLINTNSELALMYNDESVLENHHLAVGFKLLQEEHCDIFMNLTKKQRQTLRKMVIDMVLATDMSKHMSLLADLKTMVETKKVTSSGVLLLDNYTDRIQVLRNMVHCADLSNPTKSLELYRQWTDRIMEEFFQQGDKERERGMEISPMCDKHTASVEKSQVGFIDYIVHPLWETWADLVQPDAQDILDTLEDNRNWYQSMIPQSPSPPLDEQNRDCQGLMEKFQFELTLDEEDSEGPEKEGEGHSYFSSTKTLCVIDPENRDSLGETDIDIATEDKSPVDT
Glucocorticoid receptor (Homo sapiens), sequence (P04150 whole entry, looked up, the tested form may be a part): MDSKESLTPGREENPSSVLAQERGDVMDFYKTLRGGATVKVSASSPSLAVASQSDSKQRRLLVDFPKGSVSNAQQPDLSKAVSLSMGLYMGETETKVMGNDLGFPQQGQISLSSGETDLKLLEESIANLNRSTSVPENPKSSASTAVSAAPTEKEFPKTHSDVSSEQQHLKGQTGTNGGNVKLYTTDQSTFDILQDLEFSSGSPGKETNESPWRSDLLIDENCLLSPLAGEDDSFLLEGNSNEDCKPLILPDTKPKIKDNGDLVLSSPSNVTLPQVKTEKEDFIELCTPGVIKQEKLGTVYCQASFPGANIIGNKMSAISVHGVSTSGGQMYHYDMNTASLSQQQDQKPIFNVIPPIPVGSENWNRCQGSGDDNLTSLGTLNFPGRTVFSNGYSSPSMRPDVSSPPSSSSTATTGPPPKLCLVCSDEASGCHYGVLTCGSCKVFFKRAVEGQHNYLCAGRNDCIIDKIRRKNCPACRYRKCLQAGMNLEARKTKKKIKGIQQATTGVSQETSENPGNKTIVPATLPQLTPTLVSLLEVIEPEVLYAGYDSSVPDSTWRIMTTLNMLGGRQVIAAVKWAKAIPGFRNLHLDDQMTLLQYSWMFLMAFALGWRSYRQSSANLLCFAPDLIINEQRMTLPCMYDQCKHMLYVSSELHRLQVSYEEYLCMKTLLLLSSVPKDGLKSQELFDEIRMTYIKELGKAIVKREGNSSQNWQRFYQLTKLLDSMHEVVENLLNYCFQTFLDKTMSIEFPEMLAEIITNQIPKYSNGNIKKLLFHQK

c1ccc2occc2c1
inactive: outcome [1] | Potency [2] | activity change, negative = cytotoxicity [3] -5.88% | Potency [4] | Potency [5] | Potency [6] | Potency [7] | Potency [8] | outcome [9] | Potency [10] | outcome [11] | Potency [12] | outcome [13] | outcome [14] | outcome [15] | outcome [16]

CC(=O)OC/C=C(C)/C=C/C=C(C)/C=C/C1=C(C)CCCC1(C)C
inactive: outcome [1] | Potency [2] | Potency [4] | Potency [8] | outcome [9] | Potency [10] | outcome [11] | Potency [12] | outcome [13] | outcome [14] | outcome [15] | outcome [16]
active: activity change, negative = cytotoxicity [3] -114% | viability change, negative = cytotoxic [6] -99.5%

CC(C)(c1ccc(O)cc1)c1ccc(O)cc1
inactive: outcome [1] | Potency [2] | activity change, negative = cytotoxicity [3] -22.2% and -23.1% | Potency [4] | Potency [5] | Potency [6] | Potency [7] | Potency [8] | outcome [9] | Potency [10] | outcome [11] | Potency [12] | outcome [13] | outcome [14] | outcome [15] | outcome [16]

C1=CC2C3C=CC(C3)C2C1 (stereo not drawn)
inactive: outcome [1] | Potency [2] | Potency [4] | Potency [5] | Potency [6] | Potency [7] | Potency [8] | outcome [9] | Potency [10] | outcome [11] | Potency [12] | outcome [13] | outcome [14] | outcome [15] | outcome [16]

Nc1ccc(O)cc1
active: Potency [2] 31.6 µM | activity change, negative = cytotoxicity [3] -133% | Potency [4] 31.6 µM | Potency [5] 39.8 µM | Potency [6] 25.1 µM | Potency [7] 25.1 µM | Potency [8] 31.6 µM
inactive: outcome [1] | outcome [9] | Potency [10] | outcome [11] | outcome [13] | outcome [14] | outcome [15] | outcome [16]

CCCC(=O)c1cc(O)c(O)cc1O
active: viability change, negative = cytotoxic [6] -93.1%
inactive: outcome [1] | Potency [4] | Potency [5] | Potency [7] | outcome [9] | Potency [10] | outcome [11] | Potency [12] | outcome [13] | outcome [14] | outcome [15] | outcome [16]

Cc1cc(C(C)(C)C)c(O)c(C(C)(C)C)c1
inactive: Potency [2] | activity change, negative = cytotoxicity [3] 2.09% | Potency [4] | Potency [5] | Potency [6] | Potency [7] | Potency [8] | outcome [9] | Potency [10] | outcome [11] | Potency [12] | outcome [13] | outcome [14] | outcome [15] | outcome [16]

NCC(=O)O
inactive: Potency [17] > 46 µM | Potency [18] > 46 µM | outcome [1] | outcome [19]

COc1cc(C=O)ccc1O
inactive: outcome [1] | Potency [2] | activity change, negative = cytotoxicity [3] -22.1% | Potency [4] | Potency [5] | Potency [6] | Potency [7] | Potency [8] | outcome [9] | Potency [10] | outcome [11] | Potency [12] | outcome [13] | outcome [14] | outcome [15] | outcome [16]

Clc1ccc2c(c1)N=C(N1CCNCC1)c1ccccc1N2
inactive: Potency [17] > 46 µM | Potency [18] > 46 µM | outcome [1] | outcome [19]

Nc1c[n+](N2CCOCC2)no1
inactive: Potency [17] > 46 µM | Potency [18] > 46 µM | outcome [1] | outcome [19]

CC(C)(C)c1ccc(O)c(O)c1
active: activity change, negative = cytotoxicity [3] -146% | Potency [6] 12.6 µM | activity change, negative = cytotoxicity [7] -98.1% | activity change, negative = cytotoxicity [8] -100%
inactive: outcome [1] | outcome [9] | Potency [10] | outcome [11] | Potency [12] | outcome [13] | outcome [14] | outcome [15] | outcome [16]

CCCCC(CC)COC(=O)c1ccccc1C(=O)O (stereo not drawn)
inactive: outcome [1] | Potency [2] | activity change, negative = cytotoxicity [3] 10.8% | Potency [4] | Potency [5] | Potency [6] | Potency [7] | Potency [8] | outcome [9] | Potency [10] | outcome [11] | Potency [12] | outcome [13] | outcome [14] | outcome [15] | outcome [16]

O=C(c1ccccc1)c1ccccc1
inactive: outcome [1] | Potency [2] | activity change, negative = cytotoxicity [3] -23.6% | Potency [4] | Potency [5] | Potency [6] | Potency [7] | Potency [8] | outcome [9] | Potency [10] | outcome [11] | Potency [12] | outcome [13] | outcome [14] | outcome [15] | outcome [16]

O=C(Oc1ccccc1)c1ccccc1O
inactive: outcome [1] | Potency [2] | Potency [4] | Potency [5] | Potency [6] | Potency [7] | Potency [8] | outcome [9] | Potency [10] | outcome [11] | Potency [12] | outcome [13] | outcome [14] | outcome [15] | outcome [16]

CC(C)C(C)(C)C(C)(C)C(C)(C)S
inactive: outcome [1] | Potency [2] | activity change, negative = cytotoxicity [3] -18.6% | Potency [4] | Potency [5] | Potency [6] | Potency [7] | Potency [8] | outcome [9] | Potency [10] | outcome [11] | Potency [12] | outcome [13] | outcome [14] | outcome [15] | outcome [16]
